# CHX counter – Cycloheximide Counterscreen for Small Molecule Inhibitors of Shiga Toxin. cell reporter, cycloheximide protein synthesis inhibition counterscreen. max response, %. actives 12% (n = 300,000). AID 2314, 2010; in the data active = max response mostly above about 13%, no sharp cut-off; inactive = mostly below about 14%; also: read at 38.3 µM for the half of the compounds with a filed dose; 0% is about no effect
# Lassa entry inh – qHTS for Inhibitors of binding or entry into cells for Lassa Virus | Potency, µM (titrated, usually from 37.9 µM), for inactives: at the highest dose activity change, negative = inhibition, most hits filed as inhibitors | Lassa virus pseudotype entry inhibition, cell reporter | actives 1.2% (n = 300,000); calls by dose curve; tested in HEK293 cells; also: potency is read from the fitted curve at half-maximal effect; % is scaled to controls: 0 for no effect and ±100 for the full control effect; nearly all actives have a fitted effect of over 50% in size
# Shiga inhibitor – A qHTS for Small Molecule Inhibitors of Shiga Toxin; actives 9.2% (n = 290,000); AID 2315, 2010; inhibition, % at 38.7 µM; Vero cells, Shiga toxin protein synthesis inhibition reporter; in the data active = inhibition mostly above about 28%, no sharp cut-off; inactive = mostly below about 43%; also: 0% is about no effect
# Marburg entry inh – qHTS for inhibitors of binding or entry into cells for Marburg Virus; actives 1.8% (n = 300,000); Potency, µM (titrated, usually from 37.8 µM), for the others: top-dose activity change, negative = inhibition, hits mostly inhibitors; Marburg virus pseudotyped entry inhibition, cell reporter; calls by dose curve; tested in HEK293 cells; also: potency is read from the fitted curve at half-maximal effect; % is scaled to controls: 0 for no effect and ±100 for the full control effect
# The depositor's hits bear a star; ? = inconclusive; . = not tested or not shown; ! = not active in a repeat; [ ] = another dose, or the depositor's remark. An excerpt weighted towards active compounds, which were near 12% of everything screened.
SMILES,CHX counter,Lassa entry inh,Shiga inhibitor,Marburg entry inh
CCN1N=C(c2cc(Cl)sc2Cl)CSC1=O,-2,7%,1,0%
O=C(Nc1ccc(Br)cc1)c1cc(Br)cc(Br)c1O,42*,.,93*,.
O=S(=O)(Nc1ccc2c(c1)oc1ccccc12)N1CCCC1,20*,20%,22,-7%
Cn1cnnc1SCC(=O)Nc1ccc2nc(SCc3ccccc3)sc2c1,90*,-23%,101*,0%
CC1CCN(CC(=O)Nc2ccc(Cl)cc2[N+](=O)[O-])CC1,18*,1%,16,19%[46.1 µM]
Nc1ncnc2c1nc(Br)n2C1O[C@H]2COP(=O)(O)O[C@@H]2C1O (some centres not stated),.,.,.,3.2µM*
COc1cccc(C(=O)NCc2cn3ccsc3n2)c1,16*,.,9,.
COC(=O)C(C)Sc1nc2ccsc2c(=O)n1Cc1ccccc1 (configuration not stated),8,-13%,20,6%[46.1 µM]
CC(C)C(=O)Nc1ccc(-c2nnc(-c3ccccc3)o2)cc1,72*,?,119*,?
COc1cccc(OCc2cc(C(=O)N3CCC(c4ccncc4)CC3)no2)c1,15,?,-3,?
CC(=O)Nc1cccc(C(=O)/C=C/c2ccco2)c1,43*,3%,49*,24%
O=[N+]([O-])c1cc(/C=N/N2CCN(Cc3ccccc3)CC2)ccc1Cl,-1,6%[46.1 µM],-6,?
Nc1nncn1C(=O)CCc1ccccc1,9.3*,16%,20,16%
CN1CCN(c2ccc(S(=O)(=O)N3CCCCC3)cc2NC(=O)c2ccc(F)cc2F)CC1,-2,-2%,-12,?
O=c1c2cn[nH]c2nc(SCc2ccccc2F)n1-c1ccc(Br)cc1,-3,?,-10,?
Cc1cc(C)n2nc(C(=O)Nc3nccs3)nc2n1,23*,14%,84*,?
Cc1nc2ccccc2nc1OCc1ccc([N+](=O)[O-])cc1,-1,-1%[46.1 µM],-11,13%[46.1 µM]
CC1CCCCN1CCCNC(=O)Cn1ncc2c3ccccc3n(Cc3ccccc3)c2c1=O (configuration not stated),.,24%[46.1 µM],.,?
CC(C)CCOc1ccc(C(=O)NNC(=O)CNC(=O)c2ccccc2F)cc1,.,-33%,.,0%
COc1ccc([C@H]2[C@H](C(=O)OC(C)(C)C)N3N=Cc4ccccc4C3C23C(=O)c2ccccc2C3=O)c(OC)c1 (some centres not stated),18*,-11%,45*,?
COc1ccc(NC(=O)c2ccc3ncsc3c2)cc1,58*,29%[46.1 µM],114*,-21%[46.1 µM]
CC(=O)Nc1cccc(N/C=C(\C=O)c2nc3ccccc3o2)c1,29*,?,36*,12%
Cc1ccc(C)c(C(=O)C(C)Sc2nc3nn(-c4ccccc4)c(=O)c-3c3n2CCCCC3)c1 (configuration not stated),-2,.,-2,.
CCOc1ccc(S(=O)(=O)N2CCOCC2)cc1NC(=O)CCOc1ccc(C(C)(C)C)cc1,.,?,.,6%
O=C(CSc1nnc(-c2ccccn2)o1)Nc1ccccc1F,25*,?,74*,?
SMILES,CHX counter,Lassa entry inh,Shiga inhibitor,Marburg entry inh
CSc1ncc(CN2CCCC(C(=O)c3ccc(C(C)(C)C)cc3)C2)cn1 (configuration not stated),22*,.,37,.
Cc1ccc(/C(N)=N/OC(=O)COc2ccccc2Cl)cc1,39*,9%,97,15%
COc1cccc(/C=C2/SC(=O)N(C)C2=O)c1OCc1ccc(C(=O)O)cc1,9,19%[46.1 µM],-5,?
CNC(=S)N1CCN(c2nc(-c3ccc(Cl)cc3)cs2)CC1,16*,?,21,?
CCC1=C[C@@H]2CN(C1)Cc1c([nH]c3ccccc13)[C@@](C(=O)OC)(c1cc3c(cc1OC)N(C)[C@H]1[C@@](O)(C(=O)OC)[C@H](OC(C)=O)[C@]4(CC)C=CCN5CC[C@]31[C@@H]54)C2,-7,.,-3,.
O=C(NCCS(=O)(=O)N1CCN(c2ccc(F)cc2)CC1)c1ccco1,.,3%,.,18%[46.1 µM]
O=C(c1ccco1)N1CCN(Cc2nnc(-c3cccc(Br)c3)o2)CC1,5,-26%,20,9%[46.1 µM]
N=C1S/C(=C\c2cn[nH]c2-c2ccc(F)cc2)C(=O)N1c1ccccc1F,20*,?,-3,16%
COc1ccc(N(CC(=O)Nc2ccc3c(c2)OCO3)S(C)(=O)=O)c(OC)c1,7,-2%,10,2%
CCC(=O)Nc1ccc2nc(SCCOc3ccc(C)cc3)sc2c1,.,-15%[46.1 µM],.,-6%[46.1 µM]
CCC(C)(C)NC(=O)Cc1ccc(C)cc1,21*,17%,83*,16%
COc1ccccc1Nc1nc(C)cs1,22*!,30%,85*!,0%
CN1CCN(C(=O)Nc2ccccc2)CC1,2,-4%,-1,29%[46.1 µM]
CC1=C(C(=O)Nc2ccccn2)C(c2ccc3c(c2)OCO3)C2=C(CC(C)(C)CC2=O)N1 (configuration not stated),16*,-4%[46.1 µM],31,-3%[46.1 µM]
